# Measured values from PubChem BioAssay (EPA / NIEHS).
# Results filed as inconclusive are left out. Calls of active or inactive are those of the source. How the source made its calls, unless noted: active means hit-call score of the fitted dose curve at least 0.9, where 1 is the maximum; inconclusive means response in the unintended direction; inactive means score below 0.9.
# Tests used:
# [1] = biological target: Retinoic acid receptor RXR-alpha (Homo sapiens) (UniProt P19793); experiment: ATG_RXRa_TRANS: Attagene TRANS-FACTORIAL HepG2 Assay for human Retinoid X Receptor alpha (RXRa) (AID 2283012)
# How it was run: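 HepG2 cells transiently transfected with multiplexed GAL4-UAS reporter units and chimeric NR-GAL4 fusions, dosed 24 h. Reporter mRNA measured by RT-PCR, FAM labelling, HpaI digestion and capillary electrophoresis; gain-of-signal fitted relative to DMSO baseline.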
# [2] = biological target: human Retinoid X Receptor beta (RXRb), RXRB (gene 6257) (UniProt P28702); experiment: ATG_RXRb_TRANS: Attagene TRANS-FACTORIAL HepG2 Assay for human Retinoid X Receptor beta (RXRb) (AID 2283013)
# How it was run: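 HepG2 cells transiently transfected with multiplexed reporter units driven by GAL4-UAS and exogenous chimeric NR-Gal4 proteins; treated 24 h. Reporter mRNA measured by RT-PCR, 6-FAM labelling and capillary electrophoresis; gain-of-signal fitted versus DMSO baseline.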
# [3] = biological target: human Thyroid Receptor alpha (THRa1), THRA (gene 7067) (UniProt P10827); experiment: ATG_THRa1_TRANS: Attagene TRANS-FACTORIAL HepG2 Assay for human Thyroid Receptor alpha (THRa1) (AID 2283014)
# How it was run: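 Reporter transcript induction, read by capillary electrophoresis of 6-FAM-labelled RT-PCR products, reflects activity of a transfected THRa1-Gal4 fusion in HepG2 liver cells. Cells were dosed for 24 h; activity was fitted in the positive direction against DMSO.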
# [4] = biological target: human Vitamin D Receptor (VDR), VDR (gene 7421) (UniProt P11473); experiment: ATG_VDR_TRANS: Attagene TRANS-FACTORIAL HepG2 Assay for human Vitamin D Receptor (VDR) (AID 2283022)
# How it was run: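 Steps: transfect HepG2 with GAL4-UAS-driven reporter constructs; dose compounds 24 h; isolate RNA, reverse-transcribe, PCR-amplify with 6-FAM-labelled primer extension and HpaI digestion; quantify fragments by capillary electrophoresis relative to DMSO.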
# [5] = read-out: E-selectin (Homo sapiens) (UniProt P16581); experiment: BSK_3C_Eselectin: BioMAP Diversity Plus: 3C Assay for Eselectin Biomarker Activity (AID 2283015; active means hit-call score of the fitted dose curve at least 0.9, where 1 is the maximum; inactive means score below 0.9;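 further: cell surface E-selectin protein quantified by ELISA 24 h after dosing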); details: primary human endothelial cells (HUVEC); actives raise or lower the signal
# How it was run: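 ELISA read-out of E-selectin on endothelial monolayers after 24 h chemical treatment. Human umbilical vein primary cells served as the system, with DMSO defining baseline activity for bidirectional fitting.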
# [6] = read-out: Interleukin-1 alpha (IL1a), IL1A (gene 3552); experiment: BSK_BE3C_IL1a: BioMAP Diversity Plus: BE3C Assay for Interleukin-1 alpha (IL1a) Biomarker Activity (AID 2283016; active means hit-call score of the fitted dose curve at least 0.9, where 1 is the maximum; inactive means score below 0.9); details: primary human bronchial epithelial cells; actives raise or lower the signal
# How it was run: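 Human primary bronchial epithelial cells (BE3C system) were dosed with compound and IL-1a measured by ELISA 24 h later. Activity was fitted bidirectionally against DMSO baseline; cytotoxicity was tracked in parallel cultures by SRB total-protein staining.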
# [7] = read-out: Monocyte Chemoattractant Protein-1 (MCP1), CCL2 (gene 6347); experiment: BSK_3C_MCP1: BioMAP Diversity Plus: 3C Assay for Monocyte Chemoattractant Protein-1 (MCP1) Biomarker Activity (AID 2283017; active means hit-call score of the fitted dose curve at least 0.9, where 1 is the maximum; inactive means score below 0.9); details: primary human endothelial cells (HUVEC); actives raise or lower the signal
# How it was run: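 ELISA read-out of MCP-1 from human umbilical vein endothelial cell cultures harvested 24 h post-dosing. Gain or loss of signal was fitted relative to DMSO.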
# [8] = read-out: Monocyte Chemoattractant Protein-1 (MCP1), CCL2 (gene 6347); experiment: BSK_4H_MCP1: BioMAP Diversity Plus: 4H Assay for Monocyte Chemoattractant Protein-1 (MCP1) Biomarker Activity (AID 2283018; active means hit-call score of the fitted dose curve at least 0.9, where 1 is the maximum; inactive means score below 0.9); details: primary human endothelial cells (HUVEC); actives raise or lower the signal
# How it was run: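 Human umbilical vein endothelial cells (4H system) dosed with chemical; MCP-1 measured by ELISA 24 h after dosing. Bidirectional curve fitting against DMSO negative control as baseline; parallel SRB total-protein staining tracks overt cytotoxicity.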
# [9] = read-out: Human Leukocyte Antigen - DR isotype (HLADR), HLA-DRA (gene 3122); experiment: BSK_3C_HLADR: BioMAP Diversity Plus: 3C Assay for Human Leukocyte Antigen - DR isotype (HLADR) Biomarker Activity (AID 2283019; active means hit-call score of the fitted dose curve at least 0.9, where 1 is the maximum; inactive means score below 0.9;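 further: ELISA of cell-surface HLA-DR on HUVEC 24 h after dosing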); details: primary human endothelial cells (HUVEC); actives raise or lower the signal
# How it was run: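 ELISA readout of surface HLA-DR on human umbilical vein endothelium, taken 24 h after chemical treatment. Gain- and loss-of-signal were both fitted relative to DMSO.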
# [10] = read-out: Interleukin-8 (IL8), CXCL8 (gene 3576); experiment: BSK_3C_IL8: BioMAP Diversity Plus: 3C Assay for Interleukin-8 (IL8) Biomarker Activity (AID 2283020; active means hit-call score of the fitted dose curve at least 0.9, where 1 is the maximum; inactive means score below 0.9); details: primary human endothelial cells (HUVEC); actives raise or lower the signal
# How it was run: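 Primary human umbilical vein endothelial cells (3C system) were exposed to test chemical for 24 h, then IL-8 was quantified by ELISA. Responses were fitted bidirectionally against DMSO vehicle as baseline.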
# [11] = BSK_3C_SRB: Viability Assessment in the BioMAP Diversity Plus: 3C Assay (AID 2283023; active means hit-call score of the fitted dose curve at least 0.9, where 1 is the maximum; inactive means score below 0.9;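 further: fitted both ways against DMSO so a hit may be signal rise or drop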); details: primary human endothelial cells (HUVEC)
# How it was run: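 Absorbance at 560 nm of sulforhodamine B-stained (0.1%) total protein served as a cytotoxicity readout in human umbilical vein endothelial cells, 24 h after chemical treatment. Signal was fitted bidirectionally relative to DMSO.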
# [12] = read-out: Pselectin, SELP (gene 6403); experiment: BSK_4H_Pselectin: BioMAP Diversity Plus: 4H Assay for Pselectin Biomarker Activity (AID 2283026; active means hit-call score of the fitted dose curve at least 0.9, where 1 is the maximum; inactive means score below 0.9); details: primary human endothelial cells (HUVEC); actives raise or lower the signal
# How it was run: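 Primary human umbilical vein endothelial cells were exposed to test chemical for 24 h, then cell-surface P-selectin was quantified by ELISA. Activity was fitted bidirectionally against DMSO as negative control and baseline.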
# [13] = BSK_BE3C_SRB: Viability Assessment in the BioMAP Diversity Plus: BE3C Assay (AID 2283028; active means hit-call score of the fitted dose curve at least 0.9, where 1 is the maximum; inactive means score below 0.9); details: primary human bronchial epithelial cells
# How it was run: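 Cells (human bronchial epithelial, primary) are treated with chemicals, and after 24 h the parallel cultures are fixed in 10% TCA. These are then stained with 0.1% SRB and read at 560 nm. Gain or loss of signal is fitted relative to DMSO.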
# [14] = read-out: Thrombomodulin, THBD (gene 7056); experiment: BSK_3C_Thrombomodulin: BioMAP Diversity Plus: 3C Assay for Thrombomodulin Biomarker Activity (AID 2283029; active means hit-call score of the fitted dose curve at least 0.9, where 1 is the maximum; inactive means score below 0.9); details: primary human endothelial cells (HUVEC); actives raise or lower the signal
# How it was run: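 Primary human umbilical vein endothelial cells (3C system) were exposed to chemical for 24 h, then thrombomodulin levels were measured by ELISA. Activity was fitted bidirectionally against the DMSO negative control as baseline.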
# [15] = read-out: Urokinase-type plasminogen activator receptor (uPAR), PLAUR (gene 5329); experiment: BSK_4H_uPAR: BioMAP Diversity Plus: 4H Assay for Urokinase-type plasminogen activator receptor (uPAR) Biomarker Activity (AID 2283030; active means hit-call score of the fitted dose curve at least 0.9, where 1 is the maximum; inactive means score below 0.9); details: primary human endothelial cells (HUVEC); actives raise or lower the signal
# How it was run: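 Cell-surface uPAR ELISA signal, measured 24 h after dosing human umbilical vein endothelial cells, was analyzed with bidirectional fitting relative to DMSO. Parallel SRB staining of total protein tracked overt cytotoxicity.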
# Chain of Retinoic acid receptor RXR-alpha (Homo sapiens) (P19793 whole entry, looked up, the tested form may be a part): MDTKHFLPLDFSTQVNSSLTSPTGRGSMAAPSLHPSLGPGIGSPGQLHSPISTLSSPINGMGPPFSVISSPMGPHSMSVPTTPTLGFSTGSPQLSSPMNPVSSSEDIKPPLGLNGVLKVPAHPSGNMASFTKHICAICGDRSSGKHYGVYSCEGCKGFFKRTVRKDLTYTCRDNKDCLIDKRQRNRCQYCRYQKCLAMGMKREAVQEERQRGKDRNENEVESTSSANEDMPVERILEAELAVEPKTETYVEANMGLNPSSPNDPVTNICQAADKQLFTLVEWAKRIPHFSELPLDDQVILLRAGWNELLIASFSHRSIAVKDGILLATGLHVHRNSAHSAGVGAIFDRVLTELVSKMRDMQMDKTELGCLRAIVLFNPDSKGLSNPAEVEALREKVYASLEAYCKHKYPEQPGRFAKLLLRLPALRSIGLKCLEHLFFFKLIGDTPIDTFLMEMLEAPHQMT
# Chain of human Vitamin D Receptor (VDR), VDR (gene 7421) (P11473 whole entry, looked up, the tested form may be a part): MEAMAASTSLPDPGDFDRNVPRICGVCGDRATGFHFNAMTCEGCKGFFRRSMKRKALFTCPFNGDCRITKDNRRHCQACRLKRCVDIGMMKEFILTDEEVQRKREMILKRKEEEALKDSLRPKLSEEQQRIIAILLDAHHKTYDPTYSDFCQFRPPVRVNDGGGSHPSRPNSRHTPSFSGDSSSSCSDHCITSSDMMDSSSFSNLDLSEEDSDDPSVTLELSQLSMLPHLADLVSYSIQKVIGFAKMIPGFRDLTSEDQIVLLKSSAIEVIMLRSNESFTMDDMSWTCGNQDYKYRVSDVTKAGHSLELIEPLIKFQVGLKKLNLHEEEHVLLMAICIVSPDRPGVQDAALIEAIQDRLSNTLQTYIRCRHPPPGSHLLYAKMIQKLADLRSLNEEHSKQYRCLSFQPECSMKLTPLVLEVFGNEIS
# Chain of human Thyroid Receptor alpha (THRa1), THRA (gene 7067) (P10827 whole entry, looked up, the tested form may be a part): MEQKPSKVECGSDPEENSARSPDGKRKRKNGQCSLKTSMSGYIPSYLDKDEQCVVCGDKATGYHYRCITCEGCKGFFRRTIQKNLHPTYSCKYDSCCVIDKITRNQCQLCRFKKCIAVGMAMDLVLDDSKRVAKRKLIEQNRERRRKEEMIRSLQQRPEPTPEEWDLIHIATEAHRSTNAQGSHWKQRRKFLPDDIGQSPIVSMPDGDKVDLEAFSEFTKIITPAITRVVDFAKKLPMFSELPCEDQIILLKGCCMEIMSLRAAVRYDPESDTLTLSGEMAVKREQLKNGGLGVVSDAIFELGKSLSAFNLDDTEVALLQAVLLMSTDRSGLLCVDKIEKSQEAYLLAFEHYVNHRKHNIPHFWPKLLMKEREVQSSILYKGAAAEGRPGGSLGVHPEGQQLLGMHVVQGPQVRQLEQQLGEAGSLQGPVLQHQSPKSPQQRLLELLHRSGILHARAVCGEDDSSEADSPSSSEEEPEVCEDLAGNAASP
# Chain of human Retinoid X Receptor beta (RXRb), RXRB (gene 6257) (P28702 whole entry, looked up, the tested form may be a part): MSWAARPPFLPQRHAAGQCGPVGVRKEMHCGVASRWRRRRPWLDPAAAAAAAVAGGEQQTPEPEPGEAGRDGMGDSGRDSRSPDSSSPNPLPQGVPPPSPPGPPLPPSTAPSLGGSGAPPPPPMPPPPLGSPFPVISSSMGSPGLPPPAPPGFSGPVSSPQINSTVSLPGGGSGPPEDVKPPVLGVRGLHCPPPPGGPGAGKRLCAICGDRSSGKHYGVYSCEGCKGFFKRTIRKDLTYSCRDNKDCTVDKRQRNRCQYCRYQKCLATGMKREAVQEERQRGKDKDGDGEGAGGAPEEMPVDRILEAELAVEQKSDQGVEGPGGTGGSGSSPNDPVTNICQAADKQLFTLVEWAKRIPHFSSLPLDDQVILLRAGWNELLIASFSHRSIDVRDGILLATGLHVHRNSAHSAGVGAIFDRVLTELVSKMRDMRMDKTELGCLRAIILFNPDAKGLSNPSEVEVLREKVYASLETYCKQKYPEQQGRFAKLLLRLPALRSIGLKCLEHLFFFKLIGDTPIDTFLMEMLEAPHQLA
# Chain of E-selectin (Homo sapiens) (P16581 whole entry, looked up): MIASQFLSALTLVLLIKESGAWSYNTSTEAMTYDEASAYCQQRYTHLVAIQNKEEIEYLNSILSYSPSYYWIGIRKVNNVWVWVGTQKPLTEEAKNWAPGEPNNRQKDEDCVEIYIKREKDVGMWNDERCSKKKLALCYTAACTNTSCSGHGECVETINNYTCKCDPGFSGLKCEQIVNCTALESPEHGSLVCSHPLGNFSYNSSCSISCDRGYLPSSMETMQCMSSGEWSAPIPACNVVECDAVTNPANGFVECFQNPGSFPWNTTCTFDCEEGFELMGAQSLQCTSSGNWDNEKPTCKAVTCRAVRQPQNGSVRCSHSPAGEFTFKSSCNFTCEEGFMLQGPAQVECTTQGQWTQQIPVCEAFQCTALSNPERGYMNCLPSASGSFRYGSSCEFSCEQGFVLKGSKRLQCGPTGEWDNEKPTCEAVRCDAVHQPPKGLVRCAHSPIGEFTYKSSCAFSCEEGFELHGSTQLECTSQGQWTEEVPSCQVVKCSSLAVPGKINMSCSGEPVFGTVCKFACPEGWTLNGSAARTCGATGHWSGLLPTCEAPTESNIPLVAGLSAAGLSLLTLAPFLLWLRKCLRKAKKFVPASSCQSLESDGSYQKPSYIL
smiles,measurement,setting,value
C=COCC1CCC(COC=C)CC1 (stereo not drawn),outcome,[1],inactive
same,outcome,[2],inactive
same,outcome,[3],inactive
same,outcome,[4],inactive
CC(=O)C1=C(C)[C@@H]2C[C@@]3(C1)[C@H](C)CC[C@H]3C2(C)C,outcome,[1],inactive
same,AC50,[2],21.4 µM (active)
same,outcome,[3],inactive
same,outcome,[4],inactive
C=C(C)CCCC(C)CCO (stereo not drawn),outcome,[1],inactive
same,outcome,[2],inactive
same,outcome,[3],inactive
CCCCCC1C(=O)CCC1CC(=O)OC (stereo not drawn),outcome,[1],inactive
same,outcome,[2],inactive
same,outcome,[3],inactive
COc1ccc(N)c(C)c1,outcome,[1],inactive
same,outcome,[2],inactive
same,AC50,[3],73.2 µM (active)
same,outcome,[4],inactive
CC(C)(C)C1CCC(O)CC1 (stereo not drawn),outcome,[1],inactive
same,outcome,[2],inactive
same,outcome,[3],inactive
same,outcome,[4],inactive
CCCCCCCCCCCCN1CCOCC1,outcome,[1],inactive
same,AC50,[2],42.8 µM (active)
same,outcome,[3],inactive
C=C1CC[C@H]2O[C@]2(C)CC[C@@H]2[C@@H]1CC2(C)C,outcome,[1],inactive
same,AC50,[2],100 µM (active)
same,outcome,[3],inactive
same,outcome,[4],inactive
O=c1cc(-c2ccc(O)cc2)oc2cc(O)cc(O)c12,outcome,[1],inactive
same,outcome,[2],inactive
same,outcome,[3],inactive
N#CCCCC(C#N)CCC#N (stereo not drawn),outcome,[1],inactive
same,outcome,[2],inactive
same,outcome,[3],inactive
C=CCCCCCCCCC(=O)OCC,outcome,[1],inactive
same,AC50,[2],100 µM (active)
same,outcome,[3],inactive
same,outcome,[4],inactive
CCCCCCC(O)CCOC(C)=O (stereo not drawn),outcome,[1],inactive
same,outcome,[2],inactive
O=C(OCc1ccccc1)c1ccccc1O,outcome,[1],inactive
same,AC50,[2],50.1 µM (active)
same,outcome,[3],inactive
same,outcome,[4],inactive
OC[C@H]1O[C@@H](O[C@H]2[C@H](O)[C@@H](O)[C@H](O)O[C@@H]2CO)[C@H](O)[C@@H](O)[C@H]1O,outcome,[1],inactive
same,outcome,[2],inactive
same,outcome,[3],inactive
O=[N+]([O-])c1cc(N(CCO)CCO)ccc1NCCO,outcome,[1],inactive
same,outcome,[2],inactive
same,outcome,[3],inactive
same,outcome,[4],inactive
CC(=O)CC(C)(C)C1CCCCC1,outcome,[1],inactive
same,outcome,[2],inactive
same,outcome,[3],inactive
O=C(O)c1ccc(C(=O)O)c(C(=O)O)c1,outcome,[1],inactive
same,outcome,[2],inactive
same,outcome,[3],inactive
CCC(C)(C)c1cc(O)c(C(C)(C)CC)cc1O,outcome,[1],inactive
same,AC50,[2],59.9 µM (active)
same,outcome,[3],inactive
same,outcome,[4],inactive
[Cl][Dy]([Cl])[Cl],outcome,[1],inactive
same,outcome,[2],inactive
same,outcome,[3],inactive
same,outcome,[4],inactive
CCC(C)COC(=O)CC(C)C (stereo not drawn),outcome,[1],inactive
same,outcome,[2],inactive
same,outcome,[3],inactive
CCC(=O)OCC=Cc1ccccc1,outcome,[1],inactive
same,outcome,[2],inactive
same,outcome,[5],inactive
same,outcome,[6],inactive
same,outcome,[7],inactive
same,outcome,[8],inactive
same,outcome,[9],inactive
same,outcome,[10],inactive
same,outcome,[4],inactive
same,outcome,[11],inactive
same,outcome,[12],inactive
same,outcome,[13],inactive
same,outcome,[14],inactive
same,outcome,[15],inactive
CN1CCc2cccc3c2[C@H]1Cc1ccc(O)c(O)c1-3,outcome,[1],inactive
same,outcome,[2],inactive
same,outcome,[4],inactive
CC(CO)c1ccccc1 (stereo not drawn),outcome,[2],inactive
same,outcome,[3],inactive
C=CC(C)CCCC(C)(C)O (stereo not drawn),outcome,[1],inactive
same,outcome,[4],inactive
CCCCCCCCCO,outcome,[1],inactive
same,outcome,[2],inactive
same,outcome,[4],inactive
CC1=CC(O)CC(C)(C)C1 (stereo not drawn),outcome,[1],inactive
same,outcome,[4],inactive
CC(C)Cc1ccc(C(C)C(=O)O)cc1 (stereo not drawn),outcome,[2],inactive
same,outcome,[3],inactive
same,outcome,[5],inactive
same,outcome,[6],inactive
same,outcome,[7],inactive
same,outcome,[8],inactive
same,outcome,[9],inactive
same,AC50,[10],0.0158 µM (active)
same,outcome,[11],inactive
same,outcome,[12],inactive
same,outcome,[13],inactive
same,outcome,[14],inactive
same,outcome,[15],inactive
